Each structure is given as a SMILES string. Unmarked numbers belong to inactive results.

The experiment deals with primary human airway basal cells (HBEC, luciferase-transduced). As to the kind of experiment: proliferation (luciferase bioluminescence) Z score relative to plate mean; higher = more proliferation / more cells, active = 1.96 or more. The note with it: donor: 1, library: ENZO Libraries, 4 days. How it is done: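 Primary human bronchial epithelial (airway basal) cells from two donors, lentivirally transduced with pHIV-Luc-ZsGreen, were seeded at 2000 cells/well in 384-well plates in FAD medium with ENZO or Prestwick library compounds and cultured for 4 days. Luciferin was then added and bioluminescence was read as a measure of cell number. Relative light units were converted to Z scores against the plate, and the mean of triplicate wells is reported.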

For `CCCCCCCCCCCCC/C=C/[C@@H](O)[C@@H](N)CO` [D-erythro-Sphingosine], the proliferation (0.5 µM) was -0.0291 and the proliferation (5 µM) was 0.187.
For `O=C(O)c1cc(N(Cc2ccccc2O)Cc2cc(O)ccc2O)ccc1O` [Lavendustin A], in that order: -0.351 and -0.457.
For `CC(C)C[C@H](NC(=O)N[C@H](C(=O)N[C@@H](CCC(N)=O)C(=O)N[C@@H](C)C=O)[C@@H]1CCNC(=N)N1)C(=O)O` [Elastatinal], in that order: -0.455 and -0.0211.
On to `O=C(CCCCCCC(=O)NO)NO` [Suberoyl bis-hydroxamic acid], for which the proliferation is 0.147 (0.5 µM) and -0.101 (5 µM).
On to `O=c1oc(Cl)c(Cl)c2ccccc12` [34-Dichloroisocoumarin], for which the proliferation is, setting by setting: (0.5 µM) 0.257; (5 µM) 0.055.
As for `CC[C@H](CO)Nc1nc(NCc2ccccc2)c2ncn(C(C)C)c2n1` [Roscovitine], the proliferation reads like this: (0.5 µM) -0.00187; (5 µM) -0.592.
The matching figures for `O=c1ncccn1[C@@H]1O[C@H](CO)[C@@H](O)[C@H]1O` [Zebularine]: -0.238 and 0.0287.
The matching figures for `Nc1ccccc1NC(=O)CCCCCCC(=O)Nc1ccccc1`: 0.133 and 0.0632.
With `CSCCC(C=O)NC(=O)C(CC(C)C)NC(=O)[C@H](CC(C)C)NC(C)=O` (stereo not given in full) [Calpain Inhibitor II (ALLM)], the proliferation was 0.241 (0.5 µM) and -0.104 (5 µM).
In the case of `Oc1cc(O)cc(/C=C/c2ccc(O)c(O)c2)c1` [Piceatannol], the proliferation was -0.115 (0.5 µM) and 1.52 (5 µM).

For the origin of these results see the supplement of paper PMC12045047.
